Measurements: PubChem BioAssay AID1159580 (chemical genetic matrix, 2015)
In all, about 5,500 compounds went through this assay and about 2,000 (36%) were called active. Another 18% or so got no clear call; they are omitted. The list shows a part of the results. Unmarked numbers belong to inactive results. Cut-off read from the data, not from the text of the source: active = normalized growth mostly below about 0.91 (no sharp cut-off); inconclusive = no clear call, values can overlap the other calls; inactive = mostly above about 0.92.

Test: chemical genetic growth profiling, strain panel (AID 1159580);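 note: tested at 20 µM; growth read once vehicle control cultures reached saturation at 30 °C; 1 = growth at the plate median or of vehicle wells; lower values mean less growth of the strain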
Conditions: growth OD
[1] = S. cerevisiae deletion strains, locus YDL101C, strain DUN1, hits give low values
[2] = S. cerevisiae deletion strains, locus YHR030C, strain SLT2, hits give low values
[3] = S. cerevisiae deletion strains, locus YGR229C, strain SMI1, hits give low values
[4] = S. cerevisiae deletion strains, locus YMR263W, strain SAP30, hits give low values
[5] = S. cerevisiae deletion strains, locus YMR307W, strain GAS1, hits give low values
[6] = S. cerevisiae deletion strains, locus YNL153C, strain GIM3, hits give low values
[7] = S. cerevisiae deletion strains, locus YPL055C, strain LGE1, hits give low values
[8] = S. cerevisiae deletion strains, locus YPL241C, strain CIN2, hits give low values
[9] = S. cerevisiae deletion strains, locus YBR229C, strain ROT2, hits give low values
[10] = S. cerevisiae deletion strains, locus YDR150W, strain NUM1, hits give low values
[11] = S. cerevisiae deletion strains, locus YEL061C, strain CIN8, hits give low values
[12] = S. cerevisiae deletion strains, locus YGR078C, strain PAC10, hits give low values
[13] = S. cerevisiae deletion strains, locus YHR087W, strain rtc3, hits give low values
[14] = S. cerevisiae deletion strains, locus YJR043C, strain POL32, hits give low values
[15] = S. cerevisiae deletion strains, locus YJR075W, strain HOC1, hits give low values
[16] = S. cerevisiae deletion strains, locus YLR039C, strain RIC1, hits give low values
[17] = S. cerevisiae deletion strains, locus YLR058C, strain SHM2 (second series), hits give low values
[18] = S. cerevisiae deletion strains, locus YLR085C, strain ARP6, hits give low values
[19] = S. cerevisiae deletion strains, locus YLR262C, strain YPT6, hits give low values
[20] = S. cerevisiae deletion strains, locus YML094W, strain GIM5, hits give low values
[21] = S. cerevisiae deletion strains, locus YMR219W, strain ESC1, hits give low values
[22] = S. cerevisiae deletion strains, locus YNL298W, strain CLA4 (second series), hits give low values
[23] = S. cerevisiae deletion strains, locus YNL322C, strain KRE1, hits give low values
[24] = S. cerevisiae deletion strains, locus YNR030W, strain Alg12, hits give low values
[25] = S. cerevisiae deletion strains, locus YPR135W, strain CTF4, hits give low values

## N#Cc1ccc(NC(=O)Nc2cccc3ccccc23)cc1
S. cerevisiae deletion strains, locus YAR019C, strain CDC15, hits give low values
  normalized growth: 0.965
S. cerevisiae deletion strains, locus YBL105C, strain PKC1, hits give low values
  normalized growth: 0.974
S. cerevisiae deletion strains, locus YBR135W, strain CKS1, hits give low values
  normalized growth: 0.96
S. cerevisiae deletion strains, locus YBR136W, strain MEC1, hits give low values
  normalized growth: 0.971
S. cerevisiae deletion strains, locus YBR160W, strain CDC28, hits give low values
  normalized growth: 0.96
S. cerevisiae deletion strains, locus YDL017W, strain CDC7, hits give low values
  normalized growth: 0.974
S. cerevisiae deletion strains, locus YDL028C, strain MPS1, hits give low values
  normalized growth: 0.971
[1]
  normalized growth: 0.992
S. cerevisiae deletion strains, locus YDL108W, strain KIN28, hits give low values
  normalized growth: 0.958
S. cerevisiae deletion strains, locus YDL132W, strain cdc53, hits give low values
  normalized growth: 0.972
S. cerevisiae deletion strains, locus YDL214C, strain PRR2, hits give low values
  normalized growth: 0.928
S. cerevisiae deletion strains, locus YDR052C, strain DBF4, hits give low values
  normalized growth: 0.995
S. cerevisiae deletion strains, locus YDR054C, strain cdc34, hits give low values
  normalized growth: 0.957
S. cerevisiae deletion strains, locus YDR226W, strain ADK1, hits give low values
  normalized growth: 0.985
S. cerevisiae deletion strains, locus YDR477W, strain SNF1, hits give low values
  normalized growth: 0.926
S. cerevisiae deletion strains, locus YER123W, strain YCK3, hits give low values
  normalized growth: 0.919
S. cerevisiae deletion strains, locus YER133W, strain GLC7, hits give low values
  normalized growth: 0.955
S. cerevisiae deletion strains, locus YFL009W, strain cdc4, hits give low values
  normalized growth: 0.967
S. cerevisiae deletion strains, locus YFL029C, strain CAK1, hits give low values
  normalized growth: 0.968
S. cerevisiae deletion strains, locus YFR003C, strain YPI1, hits give low values
  normalized growth: 0.968
S. cerevisiae deletion strains, locus YFR019W, strain FAB1, hits give low values
  normalized growth: 0.932
S. cerevisiae deletion strains, locus YFR028C, strain CDC14, hits give low values
  normalized growth: 0.958
S. cerevisiae deletion strains, locus YGR040W, strain KSS1, hits give low values
  normalized growth: 0.921
S. cerevisiae deletion strains, locus YGR052W, strain FMP48, hits give low values
  normalized growth: 0.979
S. cerevisiae deletion strains, locus YGR092W, strain DBF2, hits give low values
  normalized growth: 0.923
[2]
  normalized growth: 0.938
S. cerevisiae deletion strains, locus YHR079C, strain IRE1, hits give low values
  normalized growth: 0.924
S. cerevisiae deletion strains, locus YHR082C, strain KSP1, hits give low values
  normalized growth: 0.986
S. cerevisiae deletion strains, locus YHR205W, strain SCH9, hits give low values
  normalized growth: 0.89
S. cerevisiae deletion strains, locus YIL147C, strain SLN1, hits give low values
  normalized growth: 0.963
S. cerevisiae deletion strains, locus YJL095W, strain BCK1, hits give low values
  normalized growth: 0.962
S. cerevisiae deletion strains, locus YJL128C, strain PBS2, hits give low values
  normalized growth: 0.955
S. cerevisiae deletion strains, locus YJL157C, strain FAR1, hits give low values
  normalized growth: 0.929
S. cerevisiae deletion strains, locus YJR016C, strain ILV3, hits give low values
  normalized growth: 0.966
S. cerevisiae deletion strains, locus YJR066W, strain TOR1 (second series), hits give low values
  normalized growth: 0.903
S. cerevisiae deletion strains, locus YJR066W, strain TOR1, hits give low values
  normalized growth: 0.972
S. cerevisiae deletion strains, locus YKL048C, strain ELM1, hits give low values
  normalized growth: 0.949
S. cerevisiae deletion strains, locus YKL067W, strain YNK1, hits give low values
  normalized growth: 0.941
S. cerevisiae deletion strains, locus YKL101W, strain HSL1, hits give low values
  normalized growth: 0.916
S. cerevisiae deletion strains, locus YKL193C, strain SDS22, hits give low values
  normalized growth: 0.963
S. cerevisiae deletion strains, locus YKL203C, strain TOR2, hits give low values
  normalized growth: 0.998
S. cerevisiae deletion strains, locus YLR113W, strain HOG1, hits give low values
  normalized growth: 0.832 (active)
S. cerevisiae deletion strains, locus YLR133W, strain CKI1, hits give low values
  normalized growth: 0.913
S. cerevisiae deletion strains, locus YLR403W, strain SFP1, hits give low values
  normalized growth: 0.892
S. cerevisiae deletion strains, locus YML070W, strain DAK1, hits give low values
  normalized growth: 0.901
S. cerevisiae deletion strains, locus YMR001C, strain CDC5, hits give low values
  normalized growth: 0.967
S. cerevisiae deletion strains, locus YMR205C, strain PFK2 (second series), hits give low values
  normalized growth: 0.939
S. cerevisiae deletion strains, locus YMR277W, strain FCP1, hits give low values
  normalized growth: 0.966
S. cerevisiae deletion strains, locus YNL006W, strain LST8, hits give low values
  normalized growth: 0.978
S. cerevisiae deletion strains, locus YNL020C, strain ARK1, hits give low values
  normalized growth: 0.917
S. cerevisiae deletion strains, locus YNL161W, strain CBK1, hits give low values
  normalized growth: 0.963
S. cerevisiae deletion strains, locus YNL183C, strain NPR1, hits give low values
  normalized growth: 0.943
S. cerevisiae deletion strains, locus YNL207W, strain RIO2, hits give low values
  normalized growth: 0.968
S. cerevisiae deletion strains, locus YNL222W, strain SSU72, hits give low values
  normalized growth: 0.967
S. cerevisiae deletion strains, locus YNL307C, strain MCK1 (second series), hits give low values
  normalized growth: 0.925
S. cerevisiae deletion strains, locus YOL078W, strain AVO1, hits give low values
  normalized growth: 0.972
S. cerevisiae deletion strains, locus YOL136C, strain PFK27, hits give low values
  normalized growth: 0.91
S. cerevisiae deletion strains, locus YOR061W, strain CKA2, hits give low values
  normalized growth: 0.929
S. cerevisiae deletion strains, locus YOR119C, strain RIO1, hits give low values
  normalized growth: 0.966
S. cerevisiae deletion strains, locus YOR231W, strain MKK1, hits give low values
  normalized growth: 0.887
S. cerevisiae deletion strains, locus YOR329C, strain SCD5, hits give low values
  normalized growth: 0.976
S. cerevisiae deletion strains, locus YPL031C, strain PHO85, hits give low values
  normalized growth: 0.92
S. cerevisiae deletion strains, locus YPL153C, strain RAD53, hits give low values
  normalized growth: 0.925
S. cerevisiae deletion strains, locus YPL204W, strain HRR25, hits give low values
  normalized growth: 0.909
S. cerevisiae deletion strains, locus YPL209C, strain IPL1, hits give low values
  normalized growth: 0.967
S. cerevisiae deletion strains, locus YPL256C, strain CLN2, hits give low values
  normalized growth: 0.872
S. cerevisiae deletion strains, locus YPR025C, strain CCL1, hits give low values
  normalized growth: 0.967
S. cerevisiae deletion strains, locus YPR106W, strain ISR1, hits give low values
  normalized growth: 0.958
S. cerevisiae deletion strains, locus YPR111W, strain DBF20, hits give low values
  normalized growth: 0.952
S. cerevisiae deletion strains, strain NNK1, hits give low values
  normalized growth: 0.967
S. cerevisiae deletion strains, strain TSCII, hits give low values
  normalized growth: 0.969

## CCCn1c(=O)c2[nH]c(-c3ccc(OCC(=O)Nc4ccc(C#N)cc4)cc3)nc2n(CCC)c1=O
S. cerevisiae deletion strains, locus YAL040C, strain CLN3, hits give low values
  normalized growth: 0.979
S. cerevisiae deletion strains, locus YCL061C, strain MRC1 (second series), hits give low values
  normalized growth: 0.998
S. cerevisiae deletion strains, locus YDR363W, strain ESC2, hits give low values
  normalized growth: 1.02
S. cerevisiae deletion strains, locus YER002W, strain NOP16, hits give low values
  normalized growth: 1
[3]
  normalized growth: 0.995
[4]
  normalized growth: 0.982
[5]
  normalized growth: 1.02
[6]
  normalized growth: 1.01
S. cerevisiae deletion strains, locus YNL175C, strain NOP13, hits give low values
  normalized growth: 0.994
S. cerevisiae deletion strains, locus YNL197C, strain WHI3, hits give low values
  normalized growth: 0.978
S. cerevisiae deletion strains, locus YNL224C, strain SQS1, hits give low values
  normalized growth: 0.992
S. cerevisiae deletion strains, locus YOR083W, strain WHI5 (second series), hits give low values
  normalized growth: 0.992
[7]
  normalized growth: 0.998
[8]
  normalized growth: 0.973

## NNC(=O)c1ccccc1O
[9]
  normalized growth: 0.986
[1]
  normalized growth: 0.975
S. cerevisiae deletion strains, locus YDL134C, strain PPH21, hits give low values
  normalized growth: 0.988
[10]
  normalized growth: 0.892
[11]
  normalized growth: 0.965
[12]
  normalized growth: 1.01
[3]
  normalized growth: 0.989
[2]
  normalized growth: 1.03
[13]
  normalized growth: 0.99
[14]
  normalized growth: 0.96
[15]
  normalized growth: 1.02
S. cerevisiae deletion strains, locus YKL190W, strain CNB1, hits give low values
  normalized growth: 0.983
[16]
  normalized growth: 0.958
[17]
  normalized growth: 1
[18]
  normalized growth: 0.962
[19]
  normalized growth: 0.975
[20]
  normalized growth: 0.963
[21]
  normalized growth: 0.996
[4]
  normalized growth: 1.01
[6]
  normalized growth: 1.01
[22]
  normalized growth: 0.976
[23]
  normalized growth: 1.01
[24]
  normalized growth: 1.01
[7]
  normalized growth: 0.916
[8]
  normalized growth: 1.11
[25]
  normalized growth: 0.956

## CCc1ccccc1NC(C)=O
S. cerevisiae deletion strains, locus YAL013W, strain DEP1, hits give low values
  normalized growth: 1.04
[9]
  normalized growth: 1
[1]
  normalized growth: 1.01
[10]
  normalized growth: 1.01
[11]
  normalized growth: 1.02
[12]
  normalized growth: 1
[2]
  normalized growth: 1.08
[13]
  normalized growth: 1.01
S. cerevisiae deletion strains, locus YJL187C, strain SWE1, hits give low values
  normalized growth: 1
[14]
  normalized growth: 0.995
[15]
  normalized growth: 0.997
[16]
  normalized growth: 0.992
[17]
  normalized growth: 0.997
[18]
  normalized growth: 1.01
[19]
  normalized growth: 1.06
[20]
  normalized growth: 1.03
[21]
  normalized growth: 1.01
[4]
  normalized growth: 0.998
[5]
  normalized growth: 0.972
[6]
  normalized growth: 1.01
[22]
  normalized growth: 1.03
[23]
  normalized growth: 0.993
[24]
  normalized growth: 1.03
[7]
  normalized growth: 0.901
[8]
  normalized growth: 1.01
[25]
  normalized growth: 1.24
S. cerevisiae strains, strain wild type, hits give low values
  normalized growth: 0.985
